Source: PubChem BioAssay
A number with no mark means an inactive call. How the calls were made is not given here.

Experiments:
[1] = circadian clock period modulators, cell-based, LOPAC library, luminescence reporter (AID 2774); conditions: circadian reporter cells, at 7 µM, actives lie on both sides;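 further: values are relative to mean of DMSO wells on each plate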
[2] = hESC survival regulators, cell-based (AID 493140); conditions: human embryonic stem cell survival screen; hits give high values;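 further: cells exposed to compounds for four days before counting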

`NC(=O)OCC(COC(N)=O)c1ccccc1` showed a period change [1] of -0.105 h.

Work on `COc1cc(C(=O)OCCCN2CCCN(CCCOC(=O)c3cc(OC)c(OC)c(OC)c3)CC2)cc(OC)c1OC` yielded a period change [1] of -0.025 h and a survival [2] of 9.25.

Work on `CC(C(=O)O)c1ccc(CC2CCCC2=O)cc1` (centres undefined) yielded a period change [1] of -0.055 h.

With `CNCC(O)c1ccc(O)c(O)c1` (centres undefined) the period change [1] was -0.055 h.

`Cc1cn[nH]c1` gave a period change [1] of 0.23 h.

In the case of `CCN(CC)CCNC(=O)c1ccc(NC(C)=O)cc1`, the period change [1] is reported as 0.01 h.

Compound `Nc1nc2c(ncn2COC(CO)CO)c(=O)[nH]1` has a period change [1] of -0.27 h and a survival [2] of 3.83.

For `Cc1[nH]c(=O)c(C#N)cc1-c1ccncc1`, the period change [1] was -0.005 h and the survival [2] was 9.17.

`COc1cc2nc(N3CCN(C(=O)C4CCCO4)CC3)nc(N)c2cc1OC` (centres undefined) showed a period change [1] of 0.02 h and a survival [2] of 3.75.

`Nc1nnc(-c2cccc(Cl)c2Cl)c(N)n1` showed a period change [1] of -0.15 h.

For `C[C@H]1O[C@@H](n2cc(F)c(=O)[nH]c2=O)[C@H](O)[C@@H]1O`, the period change [1] was -0.1 h.

`CC(C)NCC(O)COc1ccc(CCOCC2CC2)cc1` (centres undefined) showed a period change [1] of 0.03 h and a survival [2] of 8.33.

`COc1cc(-c2ccc(=O)[nH]n2)ccc1OC(F)F` gave a period change [1] of -0.1 h and a survival [2] of 1.92.

`CCCCNc1c(C(=O)OCC)c(C)nc2c1cnn2CC` showed a period change [1] of 0.105 h and a survival [2] of 17.3.

For `C[C@]12CC[C@@H]3c4ccc(O)cc4CC[C@H]3[C@@H]1CCC2=O`, the period change [1] was -0.125 h and the survival [2] was 2.5.

`CN1CCN(C2=Nc3ccccc3Oc3ccc(Cl)cc32)CC1` gave a period change [1] of -0.045 h and a survival [2] of 12.

`CN1C(C)(C)CCCC1(C)C` showed a period change [1] of -0.07 h and a survival [2] of 3.5.

`CC1(C)NC(=O)N(c2ccc([N+](=O)[O-])c(C(F)(F)F)c2)C1=O` gave a period change [1] of 0.085 h and a survival [2] of 0.917.

`O=c1c(-c2ccc(O)cc2)coc2cc(O)cc(O)c12` showed a period change [1] of 0 h.

In the case of `NC(N)=Nc1nc(CSCC/C(N)=N/S(N)(=O)=O)cs1`, the period change [1] is reported as -0.03 h and the survival [2] is reported as 16.5.

For `C=CC(N)CCC(=O)O` (centres undefined), the period change [1] was 0.105 h and the survival [2] was 14.4.

Compound `O=C(c1ccc(F)cc1)C1CCN(CCn2c(=O)[nH]c3ccccc3c2=O)CC1` has a period change [1] of 0 h and a survival [2] of 12.7.

`NCCS(=O)(=O)O` gave a period change [1] of -0.23 h.

Compound `COc1ccccc1N1CCN(CC(O)COc2cccc3ccccc23)CC1` (centres undefined) has a period change [1] of 0.04 h and a survival [2] of 8.25.

Work on `CC(=O)OC(C)C[N+](C)(C)C` (centres undefined) yielded a period change [1] of -0.04 h and a survival [2] of 1.33.

`C[n+]1cc2c3c(ccc2c2ccc4cc5c(cc4c21)OCO5)OCO3` showed a period change [1] of -0.18 h and a survival [2] of 1.33.

In the case of `CC(=O)O[C@]1(C(C)=O)CC[C@H]2[C@@H]3C=C(Cl)C4=CC(=O)[C@@H]5C[C@@H]5[C@]4(C)[C@H]3CC[C@@]21C`, the period change [1] is reported as 0.03 h.

Compound `Cc1scc2c1N(C(=O)CN1CCN(C)CC1)c1ccccc1NC2=O` has a period change [1] of 0.165 h and a survival [2] of 11.3.

In the case of `COc1ccc(C2CNC(=O)C2)cc1OC1CCCC1` (centres undefined), the period change [1] is reported as -0.065 h and the survival [2] is reported as 3.92.

With `CN(C)CC[C@@H](c1ccc(Br)cc1)c1ccccn1` the period change [1] was -0.05 h.

Compound `NC(N)=NC(=O)Cc1c(Cl)cccc1Cl` has a period change [1] of 0.09 h and a survival [2] of 7.33.

With `Cc1c(N(C)C)c(=O)n(-c2ccccc2)n1C` the survival [2] was 13.6.

For `CN1CCC(=C2c3ccccc3C=Cc3ccccc32)CC1`, the period change [1] was 0.015 h and the survival [2] was 13.7.

For `CC(=O)[C@@]1(O)CC[C@H]2[C@@H]3C[C@H](C)C4=CC(=O)C=C[C@]4(C)[C@@]3(F)[C@@H](O)C[C@@]21C`, the survival [2] was 6.17.

Work on `CCCCCN(CCCCC)C(=O)C(CCC(=O)O)NC(=O)c1ccc(Cl)c(Cl)c1` (centres undefined) yielded a period change [1] of 0.13 h and a survival [2] of 1.92.

`CCC(=O)O[C@]1(C(=O)SCF)[C@H](C)C[C@H]2[C@@H]3C[C@H](F)C4=CC(=O)C=C[C@]4(C)[C@@]3(F)[C@@H](O)C[C@@]21C` gave a survival [2] of 6.58.

`CC1CC(OC(=O)C(O)c2ccccc2)CC(C)(C)N1C` (centres undefined) showed a survival [2] of 2.33.
